The record followed here is PubChem BioAssay (NCATS).

Experiment [1] in a line: Primary qHTS for small molecule stabilizers of the endoplasmic reticulum resident proteome: Secreted ER Calcium Modulated Protein (SERCaMP) assay (AID 1508630). Further: on the % scale 0 is the no-effect control and ±100 the full control effect. Summed up: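 GLuc-SERCaMP-expressing SH-SY5Y cells, pretreated 16 h with compound, are challenged with thapsigargin to empty ER calcium stores; after 4 h, coelenterazine is added directly to the medium and luminescence is imaged.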
A general note: In qHTS, concentration-response curves come from the screen itself.

The target in experiment [2] is Cytochrome P450 2D6 (Homo sapiens) (UniProt P10635). The experiment in a line: Cytochrome P450 family 2 subfamily D member 6 (CYP2D6) small molecule antagonists: luciferase biochemical (cell-free) qHTS assay (AID 1645840; active means well fitted curve in the direction sought with a large enough effect in the repeat runs; an effect the other way counts as inactive or inconclusive; further: nearly all actives have a fitted effect of over 55% in size; further: potency means the concentration at half of the fitted maximal effect). The method in brief:
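P450-Glo luminescent screen: recombinant CYP2D6 enzyme–proluciferin substrate mix preincubated with compound 10 min at room temperature, then NADPH regeneration added for 1 h at room temperature. Detection reagent added for 20 min; luciferin light read as relative luminescence units.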

Experiment [3] addresses Cytochrome P450 2C9 (Homo sapiens) (UniProt P11712). Nature of the experiment: Cytochrome P450 family 2 subfamily C member 9 (CYP2C9) small molecule antagonists: luciferase biochemical (cell-free) qHTS assay (AID 1645842; active means well fitted curve in the direction sought with a large enough effect in the repeat runs; an effect the other way counts as inactive or inconclusive; further: nearly all actives have a fitted effect of over 55% in size; further: potency means the concentration at half of the fitted maximal effect; on activity change, negative = inhibition: on the % scale 0 is the no-effect control and ±100 the full control effect). Summed up: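 Luminescence, after 20 min with luciferin detection reagent, reflected CYP2C9 turnover during a 1 h NADPH-driven reaction at 37C. Enzyme-substrate mix contained 0.4% bovine serum albumin and was preincubated with compound 10 min at room temperature.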

In another experiment the target is Papain (Carica papaya) (UniProt P00784). The experiment in a line: Primary qHTS assay for inhibitors of the protease papain (AID 1645873).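 Further: papain turnover of Z-FR-AMC read as the AMC fluorescence gain over 10 min; on the % scale 0 is the no-effect control and ±100 the full control effect.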
A short description of experiment [4]: Primary qHTS for inhibitors of nuclear receptor binding SET domain protein 2 (NSD2) in an isogenic RCH-ACV NSD2 p.E1099K mutant (9B) (AID 1645876). Further: nearly all actives have a fitted effect of over 70% in size. Further: potency means the concentration at half of the fitted maximal effect.
A short description of experiment [5]: Primary qHTS for inhibitors of nuclear receptor binding SET domain protein 2 (NSD2) in an RCH-ACV wild type WT cells (2C) (AID 1645877). Further: nearly all actives have a fitted effect of over 70% in size. Further: potency means the concentration at half of the fitted maximal effect.
Experiment [6] is described as follows: NCATS anti-infectives library activity on HEK293 viability as a counter-qHTS vs the C. elegans viability qHTS (AID 1745854).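 Further: HEK293 cells exposed to compounds for 24 hr before the viability read; on the % scale 0 is the no-effect control and ±100 the full control effect.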 Summed up:
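Compounds were acoustically plated (several concentrations, 1:5, final up to 41.7 uM), then 1500 HEK293 cells added per well and incubated 24 hr at 37C, 5% CO2. CellTiter-Glo was added and luminescence read after 10 min.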

Experiment [7] is described as follows: A High-Content qHTS Against Drug Library for the Identification of Small Molecules that Inhibit DYT1 Early Onset Primary Dystonia-Associated Cell Pathology (AID 1645839; calls by dose curve; further: potency means the concentration at half of the fitted maximal effect). The method in brief:
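Readout: %pathology, the punctate EGFP-TorsinA distribution from imaging, as the primary channel and cell count as the toxicity counterscreen. HEK293 Flp-In cells expressing delE TorsinA were induced with tetracycline and treated with compound for 48 h.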

The target of experiment [8] is Rap guanine nucleotide exchange factor 3 (Homo sapiens) (UniProt O95398). Nature of the experiment: Confirmatory qHTS for antagonist of cAMP-regulated guanine nucleotide exchange factor 3 (EPAC1) (AID 1645880).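 Further: plate controls were DMSO only for no effect and full effect of the ATA control for full effect; nearly all actives have a fitted effect of over 55% in size.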 The method in brief:
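Nucleotide exchange uses 100 nM EPAC1, 250 nM RAP1B-BODIPY-GDP and 50 uM GDP, with compounds in a concentration-titration series. After 5 min at room temperature, fluorescence (480 nm ex/540 nm em) is read every 5 min for 30 min. Data are normalized to control ATA and DMSO.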

The target is the same in experiment [9]. Nature of the experiment: Confirmatory qHTS for agonist of cAMP-regulated guanine nucleotide exchange factor 3 (EPAC1) (AID 1645881). Further: nearly all actives have a fitted effect of over 75% in size. Further: potency means the concentration at half of the fitted maximal effect.
The target in experiment [10] is Rap guanine nucleotide exchange factor 4 (Homo sapiens) (UniProt Q8WZA2). The experiment in a line: Confirmatory qHTS for antagonist of cAMP-regulated guanine nucleotide exchange factor 4 (EPAC2) (AID 1645885). Further: nearly all actives have a fitted effect of over 25% in size. Further: potency means the concentration at half of the fitted maximal effect.
The target in experiment [11] is Catechol O-methyltransferase (Homo sapiens) (UniProt P21964). Nature of the experiment: Confirmatory Screen for Target Class Profiling of Small Molecule Inhibitors of Methyltransferases (AID 1745852; calls by dose curve). The note with it: MTase-Glo luminescence, SAH detection, recombinant enzyme; measured here: COMT max response; stronger effect = lower value.
Experiment [12] concerns the target Guanidinoacetate N-methyltransferase (Homo sapiens) (UniProt Q14353). The description is as above. The following applies: MTase-Glo luminescence, SAH detection, recombinant enzyme; at 57.3 µM (top of the series).
For experiment [13], the target named is Nicotinamide N-methyltransferase (Homo sapiens) (UniProt P40261). The experiment is described as above. The note with it: MTase-Glo luminescence, SAH detection, recombinant enzyme; measured here: NNMT max response; stronger effect = lower value.
For experiment [14], the target named is Phenylethanolamine N-methyltransferase (Homo sapiens) (UniProt P11086). The experiment is described as above. The following applies: MTase-Glo luminescence, SAH detection, recombinant enzyme; measured here: PNMT max response; stronger effect = lower value.

The structures appear in SMILES notation. Where “and” joins values, the source holds several entries; their conditions need not be identical. Identical values can stand only once. Records with an inconclusive call do not appear. Calls of active or inactive are those of the source. Unless noted, the call rests on the fitted dose curve; in most records, active means well fitted curve in the direction sought with a large enough effect; inconclusive means small, poorly fitted or top-dose-only effect, or another doubt; inactive means no such curve, though single readings can be large; an effect the other way counts as inactive or inconclusive.

Chain of Rap guanine nucleotide exchange factor 3 (Homo sapiens) (O95398 whole entry, looked up): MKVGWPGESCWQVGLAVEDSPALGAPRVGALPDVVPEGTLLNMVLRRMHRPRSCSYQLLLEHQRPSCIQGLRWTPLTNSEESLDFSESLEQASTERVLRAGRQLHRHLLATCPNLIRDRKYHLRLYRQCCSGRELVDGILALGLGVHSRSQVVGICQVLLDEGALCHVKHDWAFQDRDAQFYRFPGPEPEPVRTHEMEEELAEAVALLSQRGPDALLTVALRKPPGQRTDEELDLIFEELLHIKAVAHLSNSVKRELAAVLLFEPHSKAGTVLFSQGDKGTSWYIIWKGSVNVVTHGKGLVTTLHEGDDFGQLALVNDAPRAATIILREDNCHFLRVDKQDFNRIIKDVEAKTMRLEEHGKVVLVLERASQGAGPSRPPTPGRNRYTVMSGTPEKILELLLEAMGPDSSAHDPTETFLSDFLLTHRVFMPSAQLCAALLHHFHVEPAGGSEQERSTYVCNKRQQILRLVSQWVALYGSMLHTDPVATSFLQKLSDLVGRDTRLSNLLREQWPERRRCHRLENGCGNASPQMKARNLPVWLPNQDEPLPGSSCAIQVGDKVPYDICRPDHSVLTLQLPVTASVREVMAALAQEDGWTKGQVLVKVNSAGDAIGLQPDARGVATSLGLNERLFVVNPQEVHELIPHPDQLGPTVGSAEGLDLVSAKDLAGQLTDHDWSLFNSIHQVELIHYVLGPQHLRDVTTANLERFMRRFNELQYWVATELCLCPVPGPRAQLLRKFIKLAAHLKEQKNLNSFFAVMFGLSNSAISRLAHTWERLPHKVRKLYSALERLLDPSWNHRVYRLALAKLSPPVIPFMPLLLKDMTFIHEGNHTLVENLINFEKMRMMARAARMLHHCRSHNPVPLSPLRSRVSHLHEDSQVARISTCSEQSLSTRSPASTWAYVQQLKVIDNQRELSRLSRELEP
Chain of Papain (Carica papaya) (P00784 whole entry, looked up, the tested form may be a part): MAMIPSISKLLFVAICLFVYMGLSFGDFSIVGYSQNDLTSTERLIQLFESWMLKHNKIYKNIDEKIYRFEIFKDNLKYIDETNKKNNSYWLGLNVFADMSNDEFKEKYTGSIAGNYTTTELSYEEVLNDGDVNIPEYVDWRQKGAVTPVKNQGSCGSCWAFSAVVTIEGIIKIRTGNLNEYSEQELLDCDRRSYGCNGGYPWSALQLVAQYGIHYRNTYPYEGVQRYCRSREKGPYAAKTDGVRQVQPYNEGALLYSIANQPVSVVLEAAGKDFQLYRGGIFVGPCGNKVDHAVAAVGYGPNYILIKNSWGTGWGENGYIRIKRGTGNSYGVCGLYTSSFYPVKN
Chain of Cytochrome P450 2C9 (Homo sapiens) (P11712 whole entry, looked up): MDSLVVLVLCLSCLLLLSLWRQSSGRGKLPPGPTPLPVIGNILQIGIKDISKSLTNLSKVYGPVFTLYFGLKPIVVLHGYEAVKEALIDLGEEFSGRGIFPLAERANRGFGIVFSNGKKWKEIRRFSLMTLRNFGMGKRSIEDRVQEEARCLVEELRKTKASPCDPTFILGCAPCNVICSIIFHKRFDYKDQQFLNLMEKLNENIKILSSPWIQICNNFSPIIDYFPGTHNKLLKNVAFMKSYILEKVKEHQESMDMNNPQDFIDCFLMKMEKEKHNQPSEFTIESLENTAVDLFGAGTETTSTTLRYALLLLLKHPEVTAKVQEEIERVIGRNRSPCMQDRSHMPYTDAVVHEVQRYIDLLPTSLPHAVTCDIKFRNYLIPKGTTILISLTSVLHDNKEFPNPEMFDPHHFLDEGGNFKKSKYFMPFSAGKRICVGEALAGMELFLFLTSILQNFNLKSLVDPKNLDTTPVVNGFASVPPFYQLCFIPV
Chain of Rap guanine nucleotide exchange factor 4 (Homo sapiens) (Q8WZA2 whole entry, looked up): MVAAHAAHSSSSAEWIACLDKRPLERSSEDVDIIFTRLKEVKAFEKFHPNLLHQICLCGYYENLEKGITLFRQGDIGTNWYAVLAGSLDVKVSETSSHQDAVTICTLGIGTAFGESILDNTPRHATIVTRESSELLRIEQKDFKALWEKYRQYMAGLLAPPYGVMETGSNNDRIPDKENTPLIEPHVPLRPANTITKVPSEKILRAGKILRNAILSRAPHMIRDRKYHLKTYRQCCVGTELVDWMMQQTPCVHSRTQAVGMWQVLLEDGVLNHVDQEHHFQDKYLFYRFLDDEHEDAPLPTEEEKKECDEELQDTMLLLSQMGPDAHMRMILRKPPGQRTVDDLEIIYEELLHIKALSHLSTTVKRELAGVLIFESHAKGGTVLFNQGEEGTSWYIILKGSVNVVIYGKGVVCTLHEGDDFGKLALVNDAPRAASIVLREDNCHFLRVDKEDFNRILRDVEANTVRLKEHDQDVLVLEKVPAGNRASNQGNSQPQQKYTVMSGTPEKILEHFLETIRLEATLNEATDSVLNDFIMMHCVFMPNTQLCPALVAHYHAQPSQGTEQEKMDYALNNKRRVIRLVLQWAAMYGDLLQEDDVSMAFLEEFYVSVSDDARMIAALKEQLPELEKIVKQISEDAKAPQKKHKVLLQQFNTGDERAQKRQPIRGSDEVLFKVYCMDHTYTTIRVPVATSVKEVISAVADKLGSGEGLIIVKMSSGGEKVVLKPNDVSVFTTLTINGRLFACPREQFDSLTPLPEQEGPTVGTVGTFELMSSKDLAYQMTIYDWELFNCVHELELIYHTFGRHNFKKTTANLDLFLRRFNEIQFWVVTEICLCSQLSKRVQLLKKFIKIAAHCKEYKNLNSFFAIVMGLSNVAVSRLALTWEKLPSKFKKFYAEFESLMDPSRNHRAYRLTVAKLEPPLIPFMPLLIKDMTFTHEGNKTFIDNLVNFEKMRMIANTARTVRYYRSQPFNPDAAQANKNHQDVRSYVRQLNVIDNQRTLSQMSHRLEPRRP
Chain of Cytochrome P450 2D6 (Homo sapiens) (P10635 whole entry, looked up): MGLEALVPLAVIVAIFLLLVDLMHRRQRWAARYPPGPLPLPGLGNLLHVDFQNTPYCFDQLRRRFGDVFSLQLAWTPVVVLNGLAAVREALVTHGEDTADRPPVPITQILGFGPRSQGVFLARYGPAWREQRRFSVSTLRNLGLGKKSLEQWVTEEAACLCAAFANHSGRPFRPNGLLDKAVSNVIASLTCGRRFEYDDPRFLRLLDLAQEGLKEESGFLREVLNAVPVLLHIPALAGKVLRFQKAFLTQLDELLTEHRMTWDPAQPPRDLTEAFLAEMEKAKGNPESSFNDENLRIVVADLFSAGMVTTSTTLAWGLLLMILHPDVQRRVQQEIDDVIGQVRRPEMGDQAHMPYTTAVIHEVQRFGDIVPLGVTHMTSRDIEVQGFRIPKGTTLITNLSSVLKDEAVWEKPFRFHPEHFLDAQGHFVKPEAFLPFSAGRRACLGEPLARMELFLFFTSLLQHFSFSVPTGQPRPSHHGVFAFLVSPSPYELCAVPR
Chain of Phenylethanolamine N-methyltransferase (Homo sapiens) (P11086 whole entry, looked up): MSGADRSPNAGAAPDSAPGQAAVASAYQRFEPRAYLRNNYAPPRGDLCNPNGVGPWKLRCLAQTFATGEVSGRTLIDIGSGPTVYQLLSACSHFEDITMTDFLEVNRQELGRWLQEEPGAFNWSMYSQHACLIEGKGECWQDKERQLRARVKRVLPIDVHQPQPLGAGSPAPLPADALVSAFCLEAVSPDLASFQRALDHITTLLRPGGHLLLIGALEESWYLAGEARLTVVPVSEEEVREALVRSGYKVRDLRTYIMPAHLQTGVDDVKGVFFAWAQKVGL
Chain of Nicotinamide N-methyltransferase (Homo sapiens) (P40261 whole entry, looked up): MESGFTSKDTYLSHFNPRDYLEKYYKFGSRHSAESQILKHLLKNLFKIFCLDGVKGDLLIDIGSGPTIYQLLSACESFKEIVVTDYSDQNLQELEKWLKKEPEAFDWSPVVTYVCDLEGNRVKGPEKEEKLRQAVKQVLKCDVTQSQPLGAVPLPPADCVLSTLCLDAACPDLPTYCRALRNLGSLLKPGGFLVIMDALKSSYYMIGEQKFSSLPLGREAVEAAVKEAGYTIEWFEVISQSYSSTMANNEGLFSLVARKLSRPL
Chain of Catechol O-methyltransferase (Homo sapiens) (P21964 whole entry, looked up): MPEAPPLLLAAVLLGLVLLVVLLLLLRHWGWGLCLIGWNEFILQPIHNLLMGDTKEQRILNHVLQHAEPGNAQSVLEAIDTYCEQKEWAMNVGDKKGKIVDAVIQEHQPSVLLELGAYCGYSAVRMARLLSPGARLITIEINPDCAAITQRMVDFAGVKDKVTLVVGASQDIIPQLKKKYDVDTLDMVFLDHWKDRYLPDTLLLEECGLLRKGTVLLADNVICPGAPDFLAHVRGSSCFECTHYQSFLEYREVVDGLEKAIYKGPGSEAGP

`CN(C)CCCN1c2ccccc2Sc2ccc(C(F)(F)F)cc21`: the Potency entry (in experiment [1]; in experiment [3]; with Papain (Carica papaya)) was “inactive” in each case. Further, the Potency in experiment [2] was 0.0977 µM (active); in experiment [4], 21.1 µM (active); in experiment [5], 18.8 µM (active). For the same molecule, in experiment [6], the outcome was “inactive”.

For `CCN(CC)CCOCCOC(=O)C1(c2ccccc2)CCCC1`, the Potency result (in [7]; in experiment [3]; with Papain (Carica papaya); in [4]) was “inactive” in each case.

Consider `CC(=O)[C@]1(O)Cc2c(O)c3c(c(O)c2[C@@H](O[C@H]2C[C@H](N)[C@H](O)[C@H](C)O2)C1)C(=O)c1ccccc1C3=O`, for which the Potency entry (in experiment [1]; in experiment [3]; with Papain (Carica papaya); in experiment [10]) was “inactive” throughout. Besides, the Potency in [2] is 17.4 µM (active); in experiment [4], 0.8 nM (active) and 41.7 nM (active); in experiment [5], 0.9 nM (active) and 37.2 nM (active); in experiment [9] it was 63 µM (active) and 70.6 µM (active). Further, the outcome in [8] was “inactive”.

Consider `CC(C)(C)c1ccc(C(=O)CCCN2CCC(OC(c3ccccc3)c3ccccc3)CC2)cc1`, for which the Potency entry (in [1]; with Papain (Carica papaya)) was “inactive” each time. The Potency was 11.9 µM (active) in experiment [4] and 9.44 µM (active) in experiment [5].

As for `COC(=O)[C@H]1[C@H]2C[C@@H]3c4[nH]c5cc(OC)ccc5c4CCN3C[C@H]2C[C@@H](OC(=O)c2cc(OC)c(OC)c(OC)c2)[C@@H]1OC`, the Potency in experiment [2] is 15.5 µM (active). The Potency entry in [4] and in [5] was “inactive” each time.

On to `COc1cc2c(cc1OC)-c1cc(=Nc3c(C)cc(C)cc3C)n(C)c(=O)n1CC2`, for which the Potency in experiment [2] was 12.3 µM (active); in [3], 0.49 µM (active); in experiment [4], 15 µM (active); in experiment [5], 15 µM (active); in [10], 44.1 µM (active). The Potency result in experiment [9] is “inactive”.

Take `COC(=O)C1=C(C)NC(C)=C(C(=O)OC(C)(C)CN(C)CCC(c2ccccc2)c2ccccc2)C1c1cccc([N+](=O)[O-])c1` (centres undefined): the Potency in experiment [7] was 10 µM (active); in experiment [2], 2.75 µM (active); in experiment [3], 1.95 µM (active). Further, the Potency entry with Papain (Carica papaya) is “inactive”.

As to `CC(C)[N+](C)(CCOC(=O)C1c2ccccc2Oc2ccccc21)C(C)C`, the Potency entry (in experiment [7]; in [3]; with Papain (Carica papaya); in experiment [4]; in experiment [5]) was “inactive” each time. In addition, the Potency in [2] is 0.309 µM (active).

With `CC(=O)Oc1cc(C(C)C)c(OCCN(C)C)cc1C`, the Potency result (in experiment [7]; in experiment [3]; in the experiment with Papain (Carica papaya); in experiment [4]; in experiment [5]) was “inactive” each time. Besides, the Potency in experiment [2] was 8.71 µM (active).

Regarding `CCCC(C(=O)OCCN(CC)CC)(c1ccccc1)c1ccccc1`, the Potency in experiment [2] is 0.0347 µM (active); in [3], 6.17 µM (active); in experiment [4], 13.3 µM (active); in experiment [5], 11.9 µM (active). Also, the Potency result with Papain (Carica papaya) was “inactive”.

With `CC1=C(C)C(=O)C(CCCCC#CCCCC#CCO)=C(C)C1=O`, the Potency result (in experiment [7]; with Papain (Carica papaya)) was “inactive” each time. The Potency in [2] is 4.9 µM (active); in experiment [3] it was 3.09 µM (active); in experiment [4], 18.8 µM (active); in [5], 10.6 µM (active). The figures for the activity in experiment [11], in [13] and in [14] were 4.09%, -9.42% and 5.31%, respectively. Besides, the activity change, negative = inhibition in [12] amounted to 4.63%.

For the molecule `CCn1nc(C(=O)O)c(=O)c2cc3c(cc21)OCO3`, the Potency entry (in experiment [7]; with Papain (Carica papaya); in experiment [4]; in experiment [5]) was “inactive” each time.

As to `Cc1cc(C)c(/C=C2\C(=O)Nc3ccccc32)[nH]1`, the Potency entry (in [7]; in experiment [2]; with Papain (Carica papaya); in [4]; in experiment [5]) was “inactive” each time. Also, the Potency in [3] is 9.77 µM (active).
